# According to the supplement of paper PMC4466140:
# What was measured:
# Assay in all cases: SPOT peptide array binding signal intensity (averaged, normalized) (arbitrary units (background-subtracted, floor 0; scale differs between SH3 domains)); higher = stronger binding of the SH3 domain to the peptide
# SpBzz1-D2 = target: SpBzz1-D2
# In short: (§1)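 GST-fused SH3 domains from four yeast species were expressed in E. coli BL21(DE3), purified on glutathione Sepharose and incubated at 10 μg/ml overnight at 4°C in TBS-based blocking buffer on cellulose membranes carrying synthetic 15-mer peptides, with cysteines replaced by serines. Bound protein was detected with anti-GST antibody, an HRP anti-mouse secondary and luminol, then imaged and quantified with Genespotter. Binding signal is the normalized, background-subtracted spot intensity averaged over replicates, in arbitrary units that differ between domains.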
# SpCyk3 = target: SpCyk3
# In short: as §1
# SpHof1 = target: SpHof1
# In short: as §1
# SpHof1-2 = target: SpHof1-2
# In short: as §1
# SpHof1-3 = target: SpHof1-3
# In short: as §1
# SpHse1 = target: SpHse1
# In short: as §1
# SpLsb1 = target: SpLsb1
# In short: as §1
# SpLsb4 = target: SpLsb4
# In short: as §1
# SpMyo1 = target: SpMyo1
# In short: as §1
# SpNbp2 = target: SpNbp2
# In short: as §1
# SpPex13 = target: SpPex13
# In short: as §1
# SpRvs167 = target: SpRvs167
# In short: as §1
# SpSla1-D1-D2 = target: SpSla1-D1-D2
# In short: as §1
# SpSla1-D3 = target: SpSla1-D3
# In short: as §1
# AgAbp1 = target: AgAbp1
# In short: as §1
# AgBbc1 = target: AgBbc1
# In short: as §1
# AgBem1-D1 = target: AgBem1-D1
# In short: as §1
# AgBzz1-D1 = target: AgBzz1-D1
# In short: as §1
# AgBzz1-D2 = target: AgBzz1-D2
# In short: as §1
# AgCyk3 = target: AgCyk3
# In short: as §1
# AgFus1 = target: AgFus1
# In short: as §1
# AgHof1 = target: AgHof1
# In short: as §1
# AgHse1 = target: AgHse1
# In short: as §1
# AgLsb1 = target: AgLsb1
# In short: as §1
# AgLsb4 = target: AgLsb4
# In short: as §1
# AgMyo5 = target: AgMyo5
# In short: as §1
# AgNbp2 = target: AgNbp2
# In short: as §1
# AgRvs167 = target: AgRvs167
# In short: as §1
# AgSho1 = target: AgSho1
# In short: as §1
# AgSla1-D1-D2 = target: AgSla1-D1-D2
# In short: as §1
# AgSla1-D3 = target: AgSla1-D3
# In short: as §1
# CaAbp1-D1 = target: CaAbp1-D1
# In short: as §1
# CaAbp1-D2 = target: CaAbp1-D2
# In short: as §1
# CaBbc1 = target: CaBbc1
# In short: as §1
# CaBem1-D1 = target: CaBem1-D1
# In short: as §1
# CaBzz1-D1 = target: CaBzz1-D1
# In short: as §1
# CaBzz1-D2 = target: CaBzz1-D2
# In short: as §1
# CaCyk3 = target: CaCyk3
# In short: as §1
# CaFus1 = target: CaFus1
# In short: as §1
# CaHof1 = target: CaHof1
# In short: as §1
# CaHse1 = target: CaHse1
# In short: as §1
# CaLsb1 = target: CaLsb1
# In short: as §1
# CaLsb4 = target: CaLsb4
# In short: as §1
# CaMyo5 = target: CaMyo5
# In short: as §1
# CaNbp2 = target: CaNbp2
# In short: as §1
# CaRvs167 = target: CaRvs167
# In short: as §1
# CaRvs167-3 = target: CaRvs167-3
# In short: as §1
# CaSho1 = target: CaSho1
# In short: as §1
# CaSla1-D1-D2 = target: CaSla1-D1-D2
# In short: as §1
# CaSla1-D3 = target: CaSla1-D3
# In short: as §1
# ScAbp1 = target: ScAbp1
# In short: as §1
# ScBbc1 = target: ScBbc1
# In short: as §1
# ScBem1-D1 = target: ScBem1-D1
# In short: as §1
# ScBzz1-D1 = target: ScBzz1-D1
# In short: as §1
# ScBzz1-D2 = target: ScBzz1-D2
# In short: as §1
# ScCyk3 = target: ScCyk3
# In short: as §1
# ScFus1 = target: ScFus1
# In short: as §1
# ScHof1 = target: ScHof1
# In short: as §1
# ScHse1 = target: ScHse1
# In short: as §1
# ScLsb1 = target: ScLsb1
# In short: as §1
# ScLsb2 = target: ScLsb2
# In short: as §1
# ScLsb3 = target: ScLsb3
# In short: as §1
# ScLsb4 = target: ScLsb4
# In short: as §1
# ScMyo3 = target: ScMyo3
# In short: as §1
# ScMyo5 = target: ScMyo5
# In short: as §1
# ScNbp2 = target: ScNbp2
# In short: as §1
# ScPex13 = target: ScPex13
# In short: as §1
# ScRvs167 = target: ScRvs167
# In short: as §1
# ScSho1 = target: ScSho1
# In short: as §1
# ScSla1-D1-D2 = target: ScSla1-D1-D2
# In short: as §1
# ScSla1-D3 = target: ScSla1-D3
# In short: as §1
# SpAbp1-D1 = target: SpAbp1-D1
# In short: as §1
# SpBbc1 = target: SpBbc1
# In short: as §1
# SpBzz1-D1 = target: SpBzz1-D1
# In short: as §1
binder,measurement,setting,value
IKKRNKIRLPSGSPE,SPOT peptide array binding signal intensity,SpBzz1-D2,2
same,SPOT peptide array binding signal intensity,SpCyk3,6.5
same,SPOT peptide array binding signal intensity,SpHof1,253
same,SPOT peptide array binding signal intensity,SpHof1-2,4.5
same,SPOT peptide array binding signal intensity,SpHof1-3,664
same,SPOT peptide array binding signal intensity,SpHse1,457
same,SPOT peptide array binding signal intensity,SpLsb1,6.5
same,SPOT peptide array binding signal intensity,SpLsb4,104
same,SPOT peptide array binding signal intensity,SpMyo1,4
same,SPOT peptide array binding signal intensity,SpNbp2,836
same,SPOT peptide array binding signal intensity,SpPex13,6
same,SPOT peptide array binding signal intensity,SpRvs167,8.5
same,SPOT peptide array binding signal intensity,SpSla1-D1-D2,1.5
same,SPOT peptide array binding signal intensity,SpSla1-D3,2
HPRFVSPRIPSRIVK,SPOT peptide array binding signal intensity,AgAbp1,258
same,SPOT peptide array binding signal intensity,AgBbc1,502
same,SPOT peptide array binding signal intensity,AgBem1-D1,182
same,SPOT peptide array binding signal intensity,AgBzz1-D1,185
same,SPOT peptide array binding signal intensity,AgBzz1-D2,23.5
same,SPOT peptide array binding signal intensity,AgCyk3,1
same,SPOT peptide array binding signal intensity,AgFus1,239
same,SPOT peptide array binding signal intensity,AgHof1,116
same,SPOT peptide array binding signal intensity,AgHse1,176
same,SPOT peptide array binding signal intensity,AgLsb1,138
same,SPOT peptide array binding signal intensity,AgLsb4,28
same,SPOT peptide array binding signal intensity,AgMyo5,11
same,SPOT peptide array binding signal intensity,AgNbp2,390
same,SPOT peptide array binding signal intensity,AgRvs167,12.3
same,SPOT peptide array binding signal intensity,AgSho1,13
same,SPOT peptide array binding signal intensity,AgSla1-D1-D2,62.5
same,SPOT peptide array binding signal intensity,AgSla1-D3,32.5
same,SPOT peptide array binding signal intensity,CaAbp1-D1,322
same,SPOT peptide array binding signal intensity,CaAbp1-D2,83.5
same,SPOT peptide array binding signal intensity,CaBbc1,1520
same,SPOT peptide array binding signal intensity,CaBem1-D1,226
same,SPOT peptide array binding signal intensity,CaBzz1-D1,255
same,SPOT peptide array binding signal intensity,CaBzz1-D2,149
same,SPOT peptide array binding signal intensity,CaCyk3,17
same,SPOT peptide array binding signal intensity,CaFus1,373
same,SPOT peptide array binding signal intensity,CaHof1,2
same,SPOT peptide array binding signal intensity,CaHse1,25
same,SPOT peptide array binding signal intensity,CaLsb1,1
same,SPOT peptide array binding signal intensity,CaLsb4,933
same,SPOT peptide array binding signal intensity,CaMyo5,13.8
same,SPOT peptide array binding signal intensity,CaNbp2,428
same,SPOT peptide array binding signal intensity,CaRvs167,230
same,SPOT peptide array binding signal intensity,CaRvs167-3,5.75
same,SPOT peptide array binding signal intensity,CaSho1,170
same,SPOT peptide array binding signal intensity,CaSla1-D1-D2,736
same,SPOT peptide array binding signal intensity,CaSla1-D3,11.5
same,SPOT peptide array binding signal intensity,ScAbp1,238
same,SPOT peptide array binding signal intensity,ScBbc1,283
same,SPOT peptide array binding signal intensity,ScBem1-D1,21.5
same,SPOT peptide array binding signal intensity,ScBzz1-D1,62
same,SPOT peptide array binding signal intensity,ScBzz1-D2,73.5
same,SPOT peptide array binding signal intensity,ScCyk3,12
same,SPOT peptide array binding signal intensity,ScFus1,147
same,SPOT peptide array binding signal intensity,ScHof1,8.75
same,SPOT peptide array binding signal intensity,ScHse1,820
same,SPOT peptide array binding signal intensity,ScLsb1,531
same,SPOT peptide array binding signal intensity,ScLsb2,694
same,SPOT peptide array binding signal intensity,ScLsb3,2050
same,SPOT peptide array binding signal intensity,ScLsb4,114
same,SPOT peptide array binding signal intensity,ScMyo3,27
same,SPOT peptide array binding signal intensity,ScMyo5,32.5
same,SPOT peptide array binding signal intensity,ScNbp2,510
same,SPOT peptide array binding signal intensity,ScPex13,86.2
same,SPOT peptide array binding signal intensity,ScRvs167,820
same,SPOT peptide array binding signal intensity,ScSho1,256
same,SPOT peptide array binding signal intensity,ScSla1-D1-D2,720
same,SPOT peptide array binding signal intensity,ScSla1-D3,36
same,SPOT peptide array binding signal intensity,SpAbp1-D1,180
same,SPOT peptide array binding signal intensity,SpBbc1,19
same,SPOT peptide array binding signal intensity,SpBzz1-D1,350
same,SPOT peptide array binding signal intensity,SpBzz1-D2,1
same,SPOT peptide array binding signal intensity,SpCyk3,4
same,SPOT peptide array binding signal intensity,SpHof1,145
same,SPOT peptide array binding signal intensity,SpHof1-2,15.8
same,SPOT peptide array binding signal intensity,SpHof1-3,295
same,SPOT peptide array binding signal intensity,SpHse1,318
same,SPOT peptide array binding signal intensity,SpLsb1,1380
same,SPOT peptide array binding signal intensity,SpLsb4,2670
same,SPOT peptide array binding signal intensity,SpMyo1,49
same,SPOT peptide array binding signal intensity,SpNbp2,78.5
same,SPOT peptide array binding signal intensity,SpPex13,32
same,SPOT peptide array binding signal intensity,SpRvs167,254
same,SPOT peptide array binding signal intensity,SpSla1-D1-D2,1.5
same,SPOT peptide array binding signal intensity,SpSla1-D3,11
